Screening results from PubChem.
Shown are actives, neighbours in structure and some others; about 3.2% of the full set was active somewhere.
Vaccinia mCherry – inhibitors of vaccinia virus infection (mCherry reporter signal); Potency, µM (top dose mostly 36.5 µM), for the others: at the top dose activity change, negative = inhibition, usual class: inhibitors; AID 720579; Vaccinia virus mCherry reporter infection, fluorescence; hit rate 0.63% among 310,000; calls by dose curve; tested in A549 cells; further: nearly all actives have a fitted effect of over 35% in size
LASV entry inh – blocks Lassa virus binding to or entry into cells; Lassa virus pseudotype entry inhibition, cell reporter; AID 540256; hit rate 1.2% among 300,000; Potency, µM (doses to about 37.9 µM), inactives show top-dose activity change, negative = inhibition, most hits filed as inhibitors; calls by dose curve; tested in HEK293 cells; further: nearly all actives have a fitted effect of over 50% in size
Marburg entry inh – Marburg virus entry inhibition. Marburg virus pseudotyped entry inhibition, cell reporter. Potency, µM (top dose mostly 37.8 µM), inactives show at the highest dose activity change, negative = inhibition, most hits filed as inhibitors. hit rate 1.8% among 300,000; calls by dose curve; tested in HEK293 cells
FMDV inh – blocks foot and mouth disease virus. FMDV antiviral cell-based qHTS. AID 1159524. hit rate 1.2% among 410,000. Potency, µM (highest dose often 57.9 µM), for inactives: top-dose activity change, negative = inhibition, actives largely listed as inhibitors; calls by dose curve; tested in HEK293T cells; further: read-out not given here; nearly all actives have a fitted effect of over 45% in size
VACV Venus inh – inhibitors of vaccinia virus (Venus reporter); Vaccinia virus Venus reporter expression, fluorescence; Potency, µM (series often up to 36.5 µM), without a hit: top-dose activity change, negative = inhibition, hits mostly inhibitors; hit rate 0.46% among 330,000; calls by dose curve; tested in A549 cells; further: nearly all actives have a fitted effect of over 30% in size
Numbers without * were called inactive; i = inactive; ? = inconclusive; nt = not tested or not shown; [ ] = remark or other dose. On the % scale 0 is the no-effect control and ±100 the full control effect; potency means the concentration at half of the fitted maximal effect.

SMILES | Vaccinia mCherry | LASV entry inh | Marburg entry inh | FMDV inh | VACV Venus inh
O=S(=O)(c1ccccc1)N1CCC(c2ccncc2)CC1 | i | 26.2%[46.1 µM] | nt | ? | -0.7%
COc1ccc(C(=O)N=c2sc3c(C)ccc(OC)c3n2C)cc1 | i | nt | nt | 34.9% | -9.6%
CC1CN(CCC(=O)N2CCCC(C(=O)c3nccn3C)C2)Cc2cc(Cl)ccc2O1 (stereo not given) | -17.0% | nt | nt | -8.5% | -5.7%
COc1cccc(/C=C/C(=O)c2c(O)cc(C)oc2=O)c1O | -23.9% | -10.7% | ? | 20µM* | -10.6%
COc1c(Br)cc(Br)cc1/C=N/NC(=O)c1cccnc1 | nt | nt | nt | -15.3% | nt
C[C@H](CO)N1C[C@H](C)[C@H](CN(C)C(=O)Cc2ccncc2)Oc2ncc(Br)cc2C1=O | ? | nt | nt | 0.4% | 8.91µM*
O=C(NC(=S)Nc1ccccc1O)c1cncc(Br)c1 | 14.1µM* | -22.8% | -5.3% | 31.5% | ?
Cc1ccc(S(=O)(=O)Cc2nc(-c3ccc(C(=O)NCc4ccccc4F)cc3)oc2C)cc1 | nt | -20.2%[46.1 µM] | nt | nt | nt
COc1ccccc1C(=O)OCc1c(-c2ccccc2)ncc2ccccc12 | -9.1% | nt | nt | ? | -10.8%
COc1cc(/C=C/c2ccc3ccccc3n2)cc(OC)c1OC | ? | nt | nt | nt | -26.0%
CN(C)CCCn1c(N)c(S(=O)(=O)c2ccccc2)c2nc3ccccc3nc21 | -19.5%[7.34 µM] | 0.1% | -19.6%[46.1 µM] | 12.2% | -4.1%[7.34 µM]
CCCC(=O)NC(c1cccc([N+](=O)[O-])c1)c1ccc2cccnc2c1O (stereo not given) | 3.98µM* | nt | nt | 0.0% | ?
CCOCCOC(=O)c1[nH]c2c(c1C)C(=O)CC(c1ccc(OC)c(OC)c1)C2 (stereo not given) | -4.2% | ? | ? | 22.4µM* | -6.8%
Cc1ccc(C(OCCN(C)C)c2cccc(C(F)(F)F)c2)cc1 (stereo not given) | -7.7% | ? | 20.6µM* | -29.4% | -15.5%
Oc1ccc(N2CCN(C(c3ccc(Cl)cc3)c3nnnn3Cc3ccc(F)cc3)CC2)cc1 (stereo not given) | -10.5% | nt | nt | nt | -14.4%
Cc1cccc(N/C(N)=N/c2nc(C)c(Cc3ccccc3)c(=O)[nH]2)c1 | -12.0% | ? | ? | -9.9% | -5.3%
CCCCn1c(N)c(S(=O)(=O)c2ccc(C)cc2)c2nc3ccccc3nc21 | -14.8% | ? | 10µM* | 20.9% | -29.1%
CCc1ccc(-c2nc(CSCC(=O)N3CCN(c4ncccn4)CC3)c(C)o2)cc1 | ? | nt | -7.5% | 22.4µM* | ?
COc1ccccc1NC(=O)c1cnc(SCC(=O)N2CCOCC2)n(C)c1=O | -7.1% | 4.7%[46.1 µM] | nt | 0.0% | -0.3%
CCC(=O)N1CCCC1(C)C(=O)Nc1ccc2nc(C)ccc2c1 (stereo not given) | -12.8% | nt | nt | -5.6% | 3.2%
CCCCCCc1cc2cc(C(=O)Nc3ccccc3)c(=O)oc2cc1O | i | 3.55µM* | 2µM* | ? | -10.2%
Cc1cccc(-c2nc3c(c(=O)c4ccccc4n3C)c(=O)n2-c2ccccc2)c1 | i | ? | -0.1%[46.1 µM] | -21.9% | 10.7%
CCCNC(=O)CCn1c(-c2ccc(C)cc2)cc(C(=O)OCC)c1C | i | -8.1% | -16.8% | -13.2% | -7.5%
O=[N+]([O-])c1cccc(NNS(=O)(=O)c2ccccc2F)c1 | ? | ? | 8.91µM* | -0.1% | -19.9%
COc1ccc(N(C(=O)Nc2ccc(Cl)cc2)C2=NCCC2)cc1 | -2.2% | 6.51µM* | -11.9% | nt | -21.6%
SMILES | Vaccinia mCherry | LASV entry inh | Marburg entry inh | FMDV inh | VACV Venus inh
Cc1ccc(NC(=O)C(OC(=O)c2ccc(O)cc2)c2ccccc2)cc1Cl (stereo not given) | nt | ? | -18.1% | 9.5% | nt
O=C1CCCc2oc3c(cc(NS(=O)(=O)c4ccc5c6c(cccc46)C(=O)N5)c4ccccc43)c21 | ? | 3.3%[46.1 µM] | 11.2µM* | -9.3% | -21.9%
COc1ccc(C(=O)Nc2ccc3[nH]ccc3c2)cc1 | ? | 1.41µM* | ? | 8.91µM* | -25.2%
COc1ccc(NC(=O)c2ccco2)cc1NC(=O)C(C)(C)Oc1ccc(Cl)cc1 | -21.4% | ? | ? | 44.7µM* | -19.6%
CN(C)CCNC(=O)COc1ccc(C23CC4CC(CC(C4)C2)C3)cc1 | -9.3% | ? | 3.98µM* | -28.3% | ?
Fc1ccc(-c2cnn3c(-c4cccs4)ccnc23)cc1 | -6.2% | 10µM* | ? | -52.7% | -1.1%
Cc1ccc(N/C(N)=N/c2nc(C)cc(C)n2)cc1 | -2.1% | 12.3% | -34.9% | 0.0% | -20.9%
CCOC(=O)c1c(C)oc2ncnc(N3CCN(c4cccc(Cl)c4)CC3)c12 | -24.2% | -3.0%[46.1 µM] | -0.4%[46.1 µM] | 28.2µM* | -14.2%
COC(=O)c1cccc(CC2(C)C(=O)Nc3ccc(OC(F)(F)F)cc32)c1 (stereo not given) | -2.3% | nt | nt | -25.9% | -11.8%
COc1ccc(N2CCn3c2nc2c3c(=O)n(CCCc3ccccc3)c(=O)n2C)c(OC)c1 | nt | ? | ? | 12.6µM* | nt
Cc1nc(-c2ccc(NC(=O)c3ccco3)cc2)cs1 | nt | nt | nt | 11.2µM* | nt
COc1ccc(C2c3c(-c4ccccc4O)n[nH]c3C(=O)N2CCc2ccccc2)cc1 (stereo not given) | -3.1%[7.34 µM] | ? | ? | -24.5% | -7.3%[7.34 µM]
COc1ccc(-c2cc3nc4n(c(=O)c3s2)CCC4)cc1 | nt | ? | 1.64µM* | 0.0% | nt
CS(=O)(=O)c1ccc(Cl)c(NC(=O)CCl)c1 | ? | 17.8µM* | ? | 25.1µM* | ?
COc1ccc(/C=N/NC(=S)Nc2ccccc2[N+](=O)[O-])cc1O | -22.3% | 23.1µM* | ? | -1.9% | ?
Cc1ccc(N(C(=O)c2snc(C(N)=O)c2N)C(C(=O)NCCC(C)C)c2ccco2)cc1 (stereo not given) | nt | nt | nt | -20.8% | nt
Cc1c(Cl)cccc1NC(=S)NN1CCOCC1 | nt | 10.4% | 0.9% | -19.2% | -1.4%
O=C(Nc1ccccc1)c1cn2ccccc2n1 | i[7.34 µM] | nt | nt | ? | -12.0%[7.34 µM]
Fc1ccc(Br)cc1C1C=C(c2ccc(Br)cc2)Nc2nnnn21 (stereo not given) | -12.1% | 10.0%[46.1 µM] | nt | -14.3% | -17.2%
CC(=O)Nc1cccc(NS(=O)(=O)c2c(C)noc2C)c1 | 6.31µM* | 5.9% | 7.9% | -8.7% | ?
O=C(Nc1ccc(N2CCN(C(=O)c3ccccc3)CC2)cc1)c1ccc2c(c1)OCCO2 | -4.0% | ? | ? | 31.6µM* | -10.5%
Cc1cc(C)nc(NC(=NCCc2c[nH]c3ccccc23)NC(=O)Nc2ccc(Cl)c(Cl)c2)n1 | -22.5% | -21.8% | ? | -22.6% | -11.3%
COc1ccc(OC)c(CNC(=O)c2cc3cc4ccc(OC)cc4nc3o2)c1 | -14.2% | -15.4%[46.1 µM] | -5.4%[46.1 µM] | -16.8% | -4.6%
CCOC(=O)CN1C(=O)NC(c2ccc(Br)cc2)C(C(=O)OC)=C1C (stereo not given) | nt | nt | -10.5%[14.2 µM] | nt | nt
Cc1cccc(CN2C(=O)[C@H]3Cc4c([nH]c5ccccc45)C(C)(C)N3C2=O)c1 | nt | nt | nt | 35.5µM* | nt
COc1ccccc1/C=C/C(=O)OCC(=O)NC(=O)NC1CCCC1 | i | -0.4%[46.1 µM] | -0.2%[46.1 µM] | -0.6% | -9.7%
CO/N=C/c1ccc(N2CCN(C(=O)c3ccc(F)cc3)CC2)c([N+](=O)[O-])c1 | nt | ? | ? | 20µM* | nt
CCN(c1ccccc1)S(=O)(=O)c1ccc(NCC2COc3ccccc3O2)nc1 (stereo not given) | nt | 16.4µM* | ? | ? | nt
